In publication PMC5700166:

Molecular target: T1, GST-Nv-NF-kB (Ser allele) (Nematostella vectensis, UniProt A7UNT2 2-411)
T1 sequence: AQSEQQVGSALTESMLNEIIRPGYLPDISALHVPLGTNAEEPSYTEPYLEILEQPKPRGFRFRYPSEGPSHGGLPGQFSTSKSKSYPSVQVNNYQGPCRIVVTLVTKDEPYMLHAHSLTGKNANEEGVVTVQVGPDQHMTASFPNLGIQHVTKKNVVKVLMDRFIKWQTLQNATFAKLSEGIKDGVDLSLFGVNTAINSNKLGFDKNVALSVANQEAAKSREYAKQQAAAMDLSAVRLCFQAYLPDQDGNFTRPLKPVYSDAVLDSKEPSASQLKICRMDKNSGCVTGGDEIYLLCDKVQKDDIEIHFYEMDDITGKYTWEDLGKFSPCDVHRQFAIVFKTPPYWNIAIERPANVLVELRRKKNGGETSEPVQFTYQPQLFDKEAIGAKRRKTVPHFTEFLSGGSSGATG
Test: protein-binding microarray (PBM); PBM: ~300 nM protein, 6 mM HEPES pH 7.8, 80 mM KCl, 0.5 mM EDTA, 0.5 mM EGTA, 6% glycerol, 35 ng/ul poly-dIdC, 1% milk, 1 h, room temperature; Ap Aiptasia and Nv Nematostella (sea anemones) / Co Capsaspora / Aq Amphimedon (sponge) / Dm Drosophila / Hu human; RHD is the Rel homology domain; high values mean tight binding
Details: dsDNA, one strand shown

| Sequence | binding signal |
| --- | --- |
| CCGATTAACATCAGGGGAAGATATGATGTTAATCGGGTCTTGATTCGCTTGACGCTGCTG | 7.91 z-score |
| CCGATTAACATCAGAAAATCCCCTGATGTTAATCGGGTCTTGATTCGCTTGACGCTGCTG | 13.8 z-score |
| CCGATTAACATCAGGATGCCCCCTGATGTTAATCGGGTCTTGATTCGCTTGACGCTGCTG | 2.93 z-score |
| CCGATTAACATCAAATTTTCCCGTGATGTTAATCGGGTCTTGATTCGCTTGACGCTGCTG | 7.05 z-score |
| CCGATTAACATCAGGGGAGTTACTGATGTTAATCGGGTCTTGATTCGCTTGACGCTGCTG | 4.83 z-score |
| CCGATTAACATCACGGGGGATTCTGATGTTAATCGGGTCTTGATTCGCTTGACGCTGCTG | 8.48 z-score |
| CCGATTAACATCAATTATTCCCCTGATGTTAATCGGGTCTTGATTCGCTTGACGCTGCTG | 9.75 z-score |
| CCGATTAACATCAGGGACTGCCCTGATGTTAATCGGGTCTTGATTCGCTTGACGCTGCTG | 3.06 z-score |
| CCGATTAACATCAGATTCCCCCATGATGTTAATCGGGTCTTGATTCGCTTGACGCTGCTG | 8.63 z-score |
| CCGATTAACATCAAGAACTTCCCTGATGTTAATCGGGTCTTGATTCGCTTGACGCTGCTG | 3.72 z-score |
| CCGATTAACATCAAATATCCCCATGATGTTAATCGGGTCTTGATTCGCTTGACGCTGCTG | 7.36 z-score |
| CCGATTAACATCAGGGAATTTACTGATGTTAATCGGGTCTTGATTCGCTTGACGCTGCTG | 6.33 z-score |
| CCGATTAACATCAGCGATTCCCCTGATGTTAATCGGGTCTTGATTCGCTTGACGCTGCTG | 8.57 z-score |
| CCGATTAACATCAGAATATCCCCTGATGTTAATCGGGTCTTGATTCGCTTGACGCTGCTG | 8.08 z-score |
| CCGATTAACATCAGGGACTTTCATGATGTTAATCGGGTCTTGATTCGCTTGACGCTGCTG | 7.09 z-score |
| CCGATTAACATCAGGGGGTTTGATGATGTTAATCGGGTCTTGATTCGCTTGACGCTGCTG | 6.14 z-score |
| CCGATTAACATCAAATTCCCCCCTGATGTTAATCGGGTCTTGATTCGCTTGACGCTGCTG | 8.88 z-score |
| CCGATTAACATCACTAAATCCCCTGATGTTAATCGGGTCTTGATTCGCTTGACGCTGCTG | 9.63 z-score |
| CCGATTAACATCAGGAACTTCCCTGATGTTAATCGGGTCTTGATTCGCTTGACGCTGCTG | 3.16 z-score |
| CCGATTAACATCAAATTTCCCTATGATGTTAATCGGGTCTTGATTCGCTTGACGCTGCTG | 6.37 z-score |

| Sequence | binding signal |
| --- | --- |
| CCGATTAACATCAGGGAAAACCCTGATGTTAATCGGGTCTTGATTCGCTTGACGCTGCTG | 7.71 z-score |
| CCGATTAACATCAGGGGGAACGATGATGTTAATCGGGTCTTGATTCGCTTGACGCTGCTG | 6.18 z-score |
| CCGATTAACATCAGGGAATTTGATGATGTTAATCGGGTCTTGATTCGCTTGACGCTGCTG | 5.71 z-score |
| CCGATTAACATCAGGATCCCCCCTGATGTTAATCGGGTCTTGATTCGCTTGACGCTGCTG | 6.33 z-score |
| CCGATTAACATCAAATAAACCCCTGATGTTAATCGGGTCTTGATTCGCTTGACGCTGCTG | 4.3 z-score |
| CCGATTAACATCAAATTCCCGCCTGATGTTAATCGGGTCTTGATTCGCTTGACGCTGCTG | 4.63 z-score |
| CCGATTAACATCACGAAACCCCCTGATGTTAATCGGGTCTTGATTCGCTTGACGCTGCTG | 7.65 z-score |
| CCGATTAACATCAGGGAAAATTATGATGTTAATCGGGTCTTGATTCGCTTGACGCTGCTG | 8.46 z-score |
| CCGATTAACATCACTGGATTCCCTGATGTTAATCGGGTCTTGATTCGCTTGACGCTGCTG | 3.56 z-score |
| CCGATTAACATCAGGGAAACTAATGATGTTAATCGGGTCTTGATTCGCTTGACGCTGCTG | 4.37 z-score |
| CCGATTAACATCAAGCAATCCCCTGATGTTAATCGGGTCTTGATTCGCTTGACGCTGCTG | 6.94 z-score |
| CCGATTAACATCAGGGGATTGTATGATGTTAATCGGGTCTTGATTCGCTTGACGCTGCTG | 8.67 z-score |
| CCGATTAACATCACTATATCCCCTGATGTTAATCGGGTCTTGATTCGCTTGACGCTGCTG | 5.9 z-score |
| CCGATTAACATCAAGTTCCCCCATGATGTTAATCGGGTCTTGATTCGCTTGACGCTGCTG | 6.97 z-score |
| CCGATTAACATCAAGGGTGGGAATGATGTTAATCGGGTCTTGATTCGCTTGACGCTGCTG | 1.42 z-score |
| CCGATTAACATCAGAGCTCCCCCTGATGTTAATCGGGTCTTGATTCGCTTGACGCTGCTG | 4.32 z-score |
| CCGATTAACATCACACATCCCCCTGATGTTAATCGGGTCTTGATTCGCTTGACGCTGCTG | 5.41 z-score |
| CCGATTAACATCAGGGATTCCCCTGATGTTAATCGGGTCTTGATTCGCTTGACGCTGCTG | 15.4 z-score |
| CCGATTAACATCAACACCCCCCTTGATGTTAATCGGGTCTTGATTCGCTTGACGCTGCTG | 3.96 z-score |
| CCGATTAACATCAGGGAACACCCTGATGTTAATCGGGTCTTGATTCGCTTGACGCTGCTG | 1.87 z-score |

Molecular target: T2, GST-Co-NF-kB (Capsaspora owczarzaki, UniProt F1ARL5 200-546)
T2 sequence: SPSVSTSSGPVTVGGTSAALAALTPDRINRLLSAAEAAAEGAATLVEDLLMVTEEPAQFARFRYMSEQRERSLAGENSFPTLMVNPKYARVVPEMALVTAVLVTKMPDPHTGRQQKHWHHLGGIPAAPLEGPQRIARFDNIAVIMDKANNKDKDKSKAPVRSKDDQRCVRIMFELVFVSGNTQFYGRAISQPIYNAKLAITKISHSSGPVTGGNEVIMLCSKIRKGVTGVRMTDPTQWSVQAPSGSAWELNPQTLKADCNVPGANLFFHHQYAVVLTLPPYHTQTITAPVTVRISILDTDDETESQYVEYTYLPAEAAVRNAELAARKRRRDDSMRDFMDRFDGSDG
Test: as above
Details: dsDNA, one strand shown

| Sequence | binding signal |
| --- | --- |
| CCGATTAACATCAGGGGAAGATATGATGTTAATCGGGTCTTGATTCGCTTGACGCTGCTG | 8.77 z-score |
| CCGATTAACATCAGAAAATCCCCTGATGTTAATCGGGTCTTGATTCGCTTGACGCTGCTG | 4.89 z-score |
| CCGATTAACATCAGGATGCCCCCTGATGTTAATCGGGTCTTGATTCGCTTGACGCTGCTG | 1.55 z-score |
| CCGATTAACATCAAATTTTCCCGTGATGTTAATCGGGTCTTGATTCGCTTGACGCTGCTG | 6.38 z-score |
| CCGATTAACATCAGGGGAGTTACTGATGTTAATCGGGTCTTGATTCGCTTGACGCTGCTG | 3.43 z-score |
| CCGATTAACATCACGGGGGATTCTGATGTTAATCGGGTCTTGATTCGCTTGACGCTGCTG | 7.06 z-score |
| CCGATTAACATCAATTATTCCCCTGATGTTAATCGGGTCTTGATTCGCTTGACGCTGCTG | 9.22 z-score |
| CCGATTAACATCAGGGACTGCCCTGATGTTAATCGGGTCTTGATTCGCTTGACGCTGCTG | 1.04 z-score |
| CCGATTAACATCAGATTCCCCCATGATGTTAATCGGGTCTTGATTCGCTTGACGCTGCTG | 8.94 z-score |
| CCGATTAACATCAAGAACTTCCCTGATGTTAATCGGGTCTTGATTCGCTTGACGCTGCTG | 2.1 z-score |
| CCGATTAACATCAAATATCCCCATGATGTTAATCGGGTCTTGATTCGCTTGACGCTGCTG | 4.59 z-score |
| CCGATTAACATCAGGGAATTTACTGATGTTAATCGGGTCTTGATTCGCTTGACGCTGCTG | 3.89 z-score |
| CCGATTAACATCAGCGATTCCCCTGATGTTAATCGGGTCTTGATTCGCTTGACGCTGCTG | 5.5 z-score |
| CCGATTAACATCAGAATATCCCCTGATGTTAATCGGGTCTTGATTCGCTTGACGCTGCTG | 3.97 z-score |
| CCGATTAACATCAGGGACTTTCATGATGTTAATCGGGTCTTGATTCGCTTGACGCTGCTG | 1.04 z-score |
| CCGATTAACATCAGGGGGTTTGATGATGTTAATCGGGTCTTGATTCGCTTGACGCTGCTG | 1.61 z-score |
| CCGATTAACATCAAATTCCCCCCTGATGTTAATCGGGTCTTGATTCGCTTGACGCTGCTG | 10.1 z-score |
| CCGATTAACATCACTAAATCCCCTGATGTTAATCGGGTCTTGATTCGCTTGACGCTGCTG | 3.45 z-score |
| CCGATTAACATCAGGAACTTCCCTGATGTTAATCGGGTCTTGATTCGCTTGACGCTGCTG | 1.73 z-score |
| CCGATTAACATCAAATTTCCCTATGATGTTAATCGGGTCTTGATTCGCTTGACGCTGCTG | 3.02 z-score |

| Sequence | binding signal |
| --- | --- |
| CCGATTAACATCAGGGAAAACCCTGATGTTAATCGGGTCTTGATTCGCTTGACGCTGCTG | 3.49 z-score |
| CCGATTAACATCAGGGGGAACGATGATGTTAATCGGGTCTTGATTCGCTTGACGCTGCTG | 7.4 z-score |
| CCGATTAACATCAGGGAATTTGATGATGTTAATCGGGTCTTGATTCGCTTGACGCTGCTG | 3.17 z-score |
| CCGATTAACATCAGGATCCCCCCTGATGTTAATCGGGTCTTGATTCGCTTGACGCTGCTG | 5.45 z-score |
| CCGATTAACATCAAATAAACCCCTGATGTTAATCGGGTCTTGATTCGCTTGACGCTGCTG | 2.32 z-score |
| CCGATTAACATCAAATTCCCGCCTGATGTTAATCGGGTCTTGATTCGCTTGACGCTGCTG | 3.86 z-score |
| CCGATTAACATCACGAAACCCCCTGATGTTAATCGGGTCTTGATTCGCTTGACGCTGCTG | 2.69 z-score |
| CCGATTAACATCAGGGAAAATTATGATGTTAATCGGGTCTTGATTCGCTTGACGCTGCTG | 6.45 z-score |
| CCGATTAACATCACTGGATTCCCTGATGTTAATCGGGTCTTGATTCGCTTGACGCTGCTG | 2.61 z-score |
| CCGATTAACATCAGGGAAACTAATGATGTTAATCGGGTCTTGATTCGCTTGACGCTGCTG | 3.69 z-score |
| CCGATTAACATCAAGCAATCCCCTGATGTTAATCGGGTCTTGATTCGCTTGACGCTGCTG | 2.5 z-score |
| CCGATTAACATCAGGGGATTGTATGATGTTAATCGGGTCTTGATTCGCTTGACGCTGCTG | 3.04 z-score |
| CCGATTAACATCACTATATCCCCTGATGTTAATCGGGTCTTGATTCGCTTGACGCTGCTG | 3.51 z-score |
| CCGATTAACATCAAGTTCCCCCATGATGTTAATCGGGTCTTGATTCGCTTGACGCTGCTG | 10.1 z-score |
| CCGATTAACATCAAGGGTGGGAATGATGTTAATCGGGTCTTGATTCGCTTGACGCTGCTG | 2.88 z-score |
| CCGATTAACATCAGAGCTCCCCCTGATGTTAATCGGGTCTTGATTCGCTTGACGCTGCTG | 5.45 z-score |
| CCGATTAACATCACACATCCCCCTGATGTTAATCGGGTCTTGATTCGCTTGACGCTGCTG | 4.17 z-score |
| CCGATTAACATCAGGGATTCCCCTGATGTTAATCGGGTCTTGATTCGCTTGACGCTGCTG | 6.68 z-score |
| CCGATTAACATCAACACCCCCCTTGATGTTAATCGGGTCTTGATTCGCTTGACGCTGCTG | 2.8 z-score |
| CCGATTAACATCAGGGAACACCCTGATGTTAATCGGGTCTTGATTCGCTTGACGCTGCTG | 2.35 z-score |
